Screening data: PubChem, Broad Institute
aSyn 5UTR act – Activators via SNCA 5'UTR binding, MLPCN; hit rate 7.1% among 300,000; activity score, % (tested at 7.5 µM), hits read low; alpha-synuclein 5'UTR reporter, activators screen; AID 1814; in the data active = activity score below about -60%
A number is an active result. These entries were drawn from the full list.

What do the screens show for `O=c1cc(-c2ccccc2)c2ccc(O)cc2o1`?
aSyn 5UTR act: inactive

What do the screens show for `N/C(=N\OC(=O)c1cc([N+](=O)[O-])ccc1Cl)c1cccnc1`?
aSyn 5UTR act: inactive

What do the screens show for `O=C(NC1=NCCS1)c1cc(-c2ccc(-c3ccccc3)cc2)nc2ccccc12`?
aSyn 5UTR act: -88.2

How did O=C(c1cc(COc2ccc3ncccc3c2)on1)N1CCC[C@H]1CO do in these assays?
aSyn 5UTR act: -67

How did Cc1onc(NC(=O)c2ccc(Cl)cc2Cl)c1Br do in these assays?
aSyn 5UTR act: -145

Results for CC(=O)c1cnc(Nc2cccc(Cl)c2Cl)s1 ?
aSyn 5UTR act: -92

What do the screens show for `CCN1CCN(Cc2ccc(OCc3ccccc3)c(OC)c2)CC1`?
aSyn 5UTR act: -89.6

How did C=C(C)CSc1nncn1/N=C/c1ccc(OC)cc1 do in these assays?
aSyn 5UTR act: -187

How did Cc1cc(CN(C)C(=O)c2ccc3nc(Cc4ccccc4F)oc3c2)on1 do in these assays?
aSyn 5UTR act: -62.2

How did CCc1ccc(NC(=O)c2cccnc2)cc1 do in these assays?
aSyn 5UTR act: -79

Results for CCOC(=O)C1(Cc2cccc(OC)c2)CCCN(C(=O)c2ccccc2C)C1 (centres undefined) ?
aSyn 5UTR act: -84

Results for CCOc1ccccc1C(=O)N[C@H](C(=O)Nc1nc2c(s1)CCCC2)C(C)C ?
aSyn 5UTR act: -86.7

How did CCc1ccc2nc(NC(=O)C3CSC4(C)CCC(=O)N34)sc2c1 (centres undefined) do in these assays?
aSyn 5UTR act: -107

How did COc1ccc(-c2csc(NC3=NCCCCC3)n2)cc1 do in these assays?
aSyn 5UTR act: -91

What do the screens show for `COCCCN=C(c1ccco1)n1c(=S)nc(-c2ccco2)n(CCCOC)c1=S`?
aSyn 5UTR act: -87.7

Results for COc1ccc(C(=O)n2c(-c3ccco3)nc3ccccc32)cc1 ?
aSyn 5UTR act: -100

How did CN1CCc2c(sc3nc(SCC(=O)NCc4ccco4)n(-c4ccccc4)c(=O)c23)C1 do in these assays?
aSyn 5UTR act: -84

Results for C=CCSc1nc2ccccc2n1C(=O)/C=C/c1cc(OC)c(OC)c(OC)c1 ?
aSyn 5UTR act: -172

What do the screens show for `S=c1[nH]nc(Cn2c(-c3ccccn3)nc3ccccc32)n1-c1ccc2c(c1)OCCO2`?
aSyn 5UTR act: -75

How did O=C(CSc1ccccc1)Nc1ccc(N2CCOCC2)c(F)c1 do in these assays?
aSyn 5UTR act: -99

How did CC(=O)c1ccc(NC(=O)N2CCc3ccccc3C2)cc1 do in these assays?
aSyn 5UTR act: -87

What do the screens show for `O=C(/C=C/c1ccco1)Nc1cccnc1Cl`?
aSyn 5UTR act: -130

Results for CSc1ccccc1OCc1cc(C(=O)N(C)CC2COCCO2)no1 (centres undefined) ?
aSyn 5UTR act: -83

What do the screens show for `CCOC(=O)c1cc(C(=O)Nc2cccc(C)c2)nn1C`?
aSyn 5UTR act: -121

Results for S=C(NCc1ccco1)Nc1ccc(Br)cc1Cl ?
aSyn 5UTR act: -141

Results for CCN(CC)S(=O)(=O)c1ccc2c(c1)C(=NO)c1cc(S(=O)(=O)N(CC)CC)ccc1-2 ?
aSyn 5UTR act: inactive

How did O=c1oc2ccccc2n1CCCOc1ccccc1 do in these assays?
aSyn 5UTR act: -73.0

What do the screens show for `COc1ccccc1/C=N/NC(=Nc1ccc(C)cc1)c1nc2ccccc2s1`?
aSyn 5UTR act: -99

What do the screens show for `COc1ccc(C(=O)Nc2ccc(NC(=O)C3CC3)nc2)cc1`?
aSyn 5UTR act: -87

What do the screens show for `CSCc1c(C(=O)NC2CCCc3ccccc32)oc2ccccc12` (centres undefined)?
aSyn 5UTR act: inactive

How did CC(C)COc1ccc(C(=O)Nc2ccc(NC(=O)c3ccco3)c(Cl)c2)cc1 do in these assays?
aSyn 5UTR act: -149.5

How did Cc1[nH]c2ccccc2c1/C=N/Nc1nc2ccccc2[nH]1 do in these assays?
aSyn 5UTR act: -228.4

What do the screens show for `O=C(NCc1ccccc1)c1noc2c1CCCCC2`?
aSyn 5UTR act: -133

Results for O=C(NC1CCCCC1)c1cc2ccccc2cc1O ?
aSyn 5UTR act: -81

What do the screens show for `O=C(Cc1ccc(Br)cc1)Nc1ncc([N+](=O)[O-])s1`?
aSyn 5UTR act: -105

What do the screens show for `CC(=O)Nc1ccc(NC(=O)CN(c2cccc([N+](=O)[O-])c2)S(C)(=O)=O)cc1`?
aSyn 5UTR act: inactive

What do the screens show for `CCOc1ccccc1NC(=O)n1ncc2c(C)cccc21`?
aSyn 5UTR act: -68.5

How did C/C(=N\NC(=O)c1ccccc1)c1ccc(NC(=O)c2cccs2)cc1 do in these assays?
aSyn 5UTR act: -108

Results for CSc1ccc(/C=C(/NC(=O)c2ccccc2)C(=O)N2CCN(C)CC2)cc1 ?
aSyn 5UTR act: -146.9

How did CCOC(=O)c1cc(-c2ccc(OC)cc2)n[nH]1 do in these assays?
aSyn 5UTR act: -72.8

What do the screens show for `CC(=O)N1CC(=O)N=C1SCC(=O)Nc1nc(C)c(-c2ccccc2)s1`?
aSyn 5UTR act: -79

Results for O=C1CN(c2nc(-c3cccnc3)nc3scc(-c4ccccc4)c23)CCN1 ?
aSyn 5UTR act: -90

How did COc1ccc(/C=N\NC(=O)c2c(C)nc3ccc(Br)cn23)cc1 do in these assays?
aSyn 5UTR act: inactive

What do the screens show for `Cc1c(C(=O)Nc2nonc2-c2ccc(F)cc2)oc2ccc(F)cc12`?
aSyn 5UTR act: inactive

How did COc1cccc(N2CCN(c3ncnc4c3[nH]c3ccccc34)CC2C)c1 (centres undefined) do in these assays?
aSyn 5UTR act: -73.5

Results for COc1cc(C2NC(=S)NC(C)=C2C(=O)Nc2ccc(C)cc2)ccc1O (centres undefined) ?
aSyn 5UTR act: -170.8

Results for COc1ccc2nc(NC(=O)CSC3=NCCS3)sc2c1 ?
aSyn 5UTR act: -88

What do the screens show for `CCCn1c(O)c(N=Nc2ccc3ccccc3n2)c2ccccc21`?
aSyn 5UTR act: -177

What do the screens show for `CN1C(=O)C2C=CC1C1C(=O)N(c3ccccc3)C(=O)C21` (centres undefined)?
aSyn 5UTR act: -302

What do the screens show for `CCCCCCn1c(SCCC)nc2c1c(=O)[nH]c(=O)n2C`?
aSyn 5UTR act: inactive

Results for Fc1ccc(-c2csc(-c3ccccn3)n2)cc1F ?
aSyn 5UTR act: -112.3

Results for Cc1cc(C(=O)CSc2nc3ccccc3n2CCC#N)c(C)n1Cc1cccs1 ?
aSyn 5UTR act: -124

Results for CC(C)n1cnc2cc(NCc3nc4ccccc4n3C)ccc21 ?
aSyn 5UTR act: -115.1

What do the screens show for `c1ccc2c(Nc3nnc(-c4ccncc4)s3)cccc2c1`?
aSyn 5UTR act: -186

Results for Cc1noc(C)c1C(=O)Nc1nc2ccc(Cl)cc2s1 ?
aSyn 5UTR act: -82

What do the screens show for `Cc1ccc(C(=O)OCc2nc3ccccc3s2)o1`?
aSyn 5UTR act: -103

Results for Cc1ccc(Cc2nc(-c3ccccn3)no2)cc1 ?
aSyn 5UTR act: -95

Results for O=C(NC1CCCC1)c1ccc(CSCc2ccccc2F)o1 ?
aSyn 5UTR act: -63

What do the screens show for `CCOc1ccc(CNc2ccc3c(c2)ncn3C(C)(C)C)cc1`?
aSyn 5UTR act: -84

How did O=C(COc1ccccc1CNCc1ccccc1)Nc1ccccc1 do in these assays?
aSyn 5UTR act: -91

How did Cc1ccsc1/C=N/NC(=O)Nc1ccccc1 do in these assays?
aSyn 5UTR act: -162

What do the screens show for `Cc1cc(C)n2nc(-c3ccc(Cl)cc3)cc2n1`?
aSyn 5UTR act: -129

Results for CCOC(=O)Oc1ccc2c(=O)c(Oc3cccc(C)c3)coc2c1 ?
aSyn 5UTR act: -75

Results for O=C(COc1ccccc1)Nc1ccc(N2CCCCC2)cc1 ?
aSyn 5UTR act: -74

What do the screens show for `O=C(c1cccs1)N1CCn2c1nc1ccccc12`?
aSyn 5UTR act: -118

Results for Cc1sc(NC(=O)c2ccccc2F)c(CN2CCCCC2C)c1C (centres undefined) ?
aSyn 5UTR act: -296
